# Source: PubChem BioAssay AID1479144 (National Center for Advancing Translational Sciences (NCATS), 2020)
# Records with an inconclusive call do not appear. Values without a mark were called inactive. Calls of active or inactive are those of the source. Calls come from the whole dose curve.
# Test: Confirmatory qHTS for Vero E6 cytotoxicity: counterscreen for inhibitors of SARS-S pseudo-typed particle cell entry
# Conditions: cell viability; series mostly up to 57.1 µM; activity change, negative = cytotoxicity: at the top concentration
Compound,"activity change, negative = cytotoxicity",Potency
C=CC1(C)CC(=O)C2(O)C(C)(O1)C(OC(C)=O)C(OC(=O)CCN(C)C)C1C(C)(C)CCC(O)C12C (stereo not drawn),-12.4%,
COC(=O)C1=C(C)NC(C)=C(C(=O)OCC(C)C)C1c1ccccc1[N+](=O)[O-] (stereo not drawn),,27.1 µM (active)
CCN1CCN(Cc2ccc(Nc3ncc(F)c(-c4cc(F)c5nc(C)n(C(C)C)c5c4)n3)nc2)CC1,0%,
CC(=O)OCC1=C(C(=O)O)N2C(=O)[C@@H](NC(=O)Cc3cccs3)[C@H]2SC1,4.91%,
CC(C)(C)NCC(O)COc1ccccc1C1CCCC1 (stereo not drawn),-11.2%,
CC(C)(C)C(=O)OCOP(=O)(COCCn1cnc2c(N)ncnc21)OCOC(=O)C(C)(C)C,-6.28%,
Cc1nnc(C(=O)NC(C)(C)c2nc(C(=O)NCc3ccc(F)cc3)c(O)c(=O)n2C)o1,3.68%,
CCCCCCCCCCCC[n+]1ccc2ccccc2c1,,3.83 µM (active)
CN1CCC[C@@H]1CCO[C@](C)(c1ccccc1)c1ccc(Cl)cc1,-11.2%,
C=CC(=O)Nc1cc(Nc2nccc(-c3cn(C)c4ccccc34)n2)c(OC)cc1N(C)CCN(C)C,,13.6 µM (active)
OCCN1CCN(CC/C=C2/c3ccccc3Sc3ccc(C(F)(F)F)cc32)CC1,-23.7%,
CN(C)CCC=C1c2ccccc2C(C)(C)c2ccccc21,0%,
CCC(C)(C)C(=O)O[C@H]1C[C@@H](C)C=C2C=C[C@H](C)[C@H](CC[C@@H]3C[C@@H](O)CC(=O)O3)[C@H]21,,5.41 µM (active)
N#CC(c1ccc(Cl)cc1)c1c(Cl)cc(-n2ncc(=O)[nH]c2=O)cc1Cl (stereo not drawn),,24.1 µM (active)
O=c1ccc2ccccc2o1,0%,
CCc1c2c(nc3ccc(OC(=O)N4CCC(N5CCCCC5)CC4)cc13)-c1cc3c(c(=O)n1C2)COC(=O)[C@]3(O)CC,0%,
CC(C)OC(=O)[C@H](C)N[P@](=O)(CO[C@H](C)Cn1cnc2c(N)ncnc21)Oc1ccccc1,0%,

Compound,"activity change, negative = cytotoxicity",Potency
CC(C)OC(=O)OCOP(=O)(CO[C@H](C)Cn1cnc2c(N)ncnc21)OCOC(=O)OC(C)C,-16.5%,
CCN(CC)Cc1cc(Nc2ccnc3cc(Cl)ccc23)ccc1O,-2.14%,
CCCCCCOC(=O)NC(=N)c1ccc(NCc2nc3cc(C(=O)N(CCC(=O)OCC)c4ccccn4)ccc3n2C)cc1,0%,
CCCCCCCCCCCCOCCOCCOCCOCCOCCOCCOCCOCCOCCO,-16.9%,
CCOc1ccc(Cc2nccc3cc(OCC)c(OCC)cc23)cc1OCC,,27.1 µM (active)
CC(=O)Oc1ccccc1C(=O)Nc1ncc([N+](=O)[O-])s1,,9.61 µM (active)
CN(C)CCOC(c1ccccc1)c1ccc(Br)cc1 (stereo not drawn),-3.96%,
CC[C@@]1(O)C(=O)OCc2c1cc1n(c2=O)Cc2cc3c([N+](=O)[O-])cccc3nc2-1,,3.93 µM (active)
COc1cc2c(cc1Cc1cccc(Cl)c1F)c(=O)c(C(=O)O)cn2[C@H](CO)C(C)C,0%,
O=C(O)c1cc(O)c2c(c1)[C@H]([C@H]1c3cc(C(=O)O)cc(O)c3C(=O)c3c(O[C@@H]4O[C@H](CO)[C@@H](O)[C@H](O)[C@H]4O)cccc31)c1cccc(O[C@@H]3O[C@H](CO)[C@@H](O)[C@H](O)[C@H]3O)c1C2=O,3.1% [at 33 µM],
COc1cc(N)c(Cl)cc1C(=O)NC1CCN(CCCOc2ccc(F)cc2)CC1OC (stereo not drawn),4.05%,
Cc1nn(C)c2c1C(c1ccccc1F)=NCC(=O)N2C,0%,
CN(C/C=C/c1ccccc1)Cc1cccc2ccccc12,-9.07%,
CC(C)(C)NC(=O)[C@H]1CC[C@H]2[C@@H]3CC[C@H]4NC(=O)C=C[C@]4(C)[C@H]3CC[C@]12C,0.628%,
C/C=C(/C)C(=O)O[C@H]1C(C)=CC23C(=O)C(C=C(CO)[C@@H](O)[C@]12O)[C@H]1[C@@H](C[C@H]3C)C1(C)C (stereo partly drawn),3.6%,
CN1CCCCC1CCN1c2ccccc2Sc2ccc(S(C)=O)cc21 (stereo not drawn),-13.1%,
